Test [1] can be described thus: qHTS assay to identify small molecule agonists of the estrogen receptor alpha (ER-alpha) signaling pathway in the presence of an antagonist - cell viability counter screen (AID 1259386).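 Further: cells exposed to compounds for 22 h at 37 °C before the viability read; nearly all actives have a fitted effect of over 30% in size.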 Further: potency means the concentration at half of the fitted maximal effect. In outline: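 Fluorescent CellTiter-Fluor viability signal from VM7Luc4E2 cells, with the reagent added during the final hour of a 22hr compound exposure at 37C in the presence of 10.0nM ICI-182,780.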
A general note: Quantitative high-throughput screening tests each substance at several concentrations.

The target of test [2] is Progesterone receptor (Homo sapiens) (UniProt P06401). The test can be described thus: qHTS assay to identify small molecule agonists of the progesterone receptor (PR) signaling pathway (AID 1346784; calls by dose curve; further: nearly all actives have a fitted effect of over 30% in size; further: potency means the concentration at half of the fitted maximal effect). In outline: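 Seed PR-UAS-bla HEK 293T cells (2% charcoal-stripped FBS), incubate 6 hr at 37C; add compounds in DMSO, 16 hr at 37C; add LiveBLAzer B/G substrate, 2 hr RT; read fluorescence intensity.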
Progesterone receptor (Homo sapiens), sequence (P06401 whole entry, looked up): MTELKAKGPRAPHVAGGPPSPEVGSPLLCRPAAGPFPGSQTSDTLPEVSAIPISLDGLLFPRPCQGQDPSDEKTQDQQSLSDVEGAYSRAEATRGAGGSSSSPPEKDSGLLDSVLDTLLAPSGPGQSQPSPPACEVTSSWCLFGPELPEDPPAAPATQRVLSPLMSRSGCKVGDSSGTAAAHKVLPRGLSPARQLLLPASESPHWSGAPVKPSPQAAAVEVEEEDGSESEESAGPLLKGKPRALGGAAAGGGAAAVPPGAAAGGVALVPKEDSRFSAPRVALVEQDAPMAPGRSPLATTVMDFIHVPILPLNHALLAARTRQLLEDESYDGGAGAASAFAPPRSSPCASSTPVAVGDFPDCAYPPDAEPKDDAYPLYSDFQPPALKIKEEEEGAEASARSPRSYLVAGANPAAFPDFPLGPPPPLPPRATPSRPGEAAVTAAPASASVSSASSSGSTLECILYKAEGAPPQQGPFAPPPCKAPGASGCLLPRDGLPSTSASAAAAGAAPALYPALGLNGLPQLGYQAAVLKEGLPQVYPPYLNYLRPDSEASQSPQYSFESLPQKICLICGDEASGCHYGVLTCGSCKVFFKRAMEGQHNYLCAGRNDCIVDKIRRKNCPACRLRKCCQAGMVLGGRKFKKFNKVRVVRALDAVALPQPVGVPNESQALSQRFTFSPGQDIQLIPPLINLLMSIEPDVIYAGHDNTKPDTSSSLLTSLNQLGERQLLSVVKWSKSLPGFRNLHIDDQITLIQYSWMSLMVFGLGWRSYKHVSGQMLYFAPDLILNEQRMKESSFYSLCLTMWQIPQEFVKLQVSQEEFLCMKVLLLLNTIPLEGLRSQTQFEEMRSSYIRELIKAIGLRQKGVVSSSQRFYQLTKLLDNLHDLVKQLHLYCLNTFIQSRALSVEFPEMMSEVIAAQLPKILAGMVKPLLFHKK

Test [3] can be described thus: qHTS assay to identify small molecule antagonists of the TGF-beta/Smad signaling pathway - cell viability counter screen (AID 1346824). Further: nearly all actives have a fitted effect of over 50% in size. The method, boiled down:
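SBE-bla HEK 293T cells, incubated overnight, then compound plus 0.25 ng/mL TGF-beta1 (stock added) for 5 hr at 37 C. Viability was read in the same wells by CellTiter-Glo luminescence after 30 min at room temperature.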

A short description of test [4]: qHTS assay to identify small molecule agonists of the TGF-beta/Smad signaling pathway - cell viability counter screen (AID 1346829). Further: top concentration of the series differs between compounds; nearly all actives have a fitted effect of over 45% in size. In outline:
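Tox21 qHTS format: SBE-bla HEK 293T cells treated with DMSO-dissolved compounds for 5 hr; CellTiter-Glo luminescence after 30 min at room temperature.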

Test [5] is described as follows: qHTS assay to identify small molecule agonists of the TGF-beta/Smad signaling pathway (AID 1346859; active means well fitted activation curve with a large enough effect in the signal ratio in the repeat runs, not every such curve was filed as active; the % refers to the signal ratio; further: series mostly up to about 77 µM). The method, boiled down:
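Beta-lactamase reporter activity downstream of Smad binding elements was measured in stably transfected HEK 293T cells; compounds were incubated for 5 hr, substrate for 2 hr at room temperature.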

Test [6] concerns the target Thyrotropin-releasing hormone receptor (Homo sapiens) (UniProt P34981). In words: qHTS assay to identify small molecule antagonists of the thyrotropin-releasing hormone receptor (TRHR) signaling pathway (AID 1346877; active means well fitted inhibition curve with a large enough effect in the repeat runs, not every such curve was filed as active; further: potency means the concentration at half of the fitted maximal effect). The method, boiled down: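 In this cell-based calcium flux format, HEK293 cells expressing TRHR received test compound for 5 min before the agonist TRH (1 nM final). Dye loading lasted 2 h at 37 °C.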

Test [7] shares this target. The test can be described thus: qHTS assay to identify small molecule agonists of the thyrotropin-releasing hormone receptor (TRHR) signaling pathway (AID 1346891; calls by dose curve; further: series mostly up to about 58 µM). The method, boiled down: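 Overnight-plated (18 h, 37 °C, 5% CO2) TRHR-Hek293 cells; 2 h calcium dye at 37 °C; compound in DMSO; 3-min kinetic fluorescence read.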
Test [8] deals with Progesterone receptor (Homo sapiens) (UniProt P06401). The test can be described thus: qHTS assay to identify small molecule antagonists of the progesterone receptor (PR) signaling pathway (AID 1346795; active means well fitted inhibition curve with a large enough effect in the signal ratio in the repeat runs, not every such curve was filed as active; the % refers to the signal ratio; further: potency means the concentration at half of the fitted maximal effect). In outline:
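Screening used a GripTite HEK293T line with PR-responsive UAS-beta-lactamase. Cells were challenged with compound in the presence of 1 nM R5020 final for 16 hr at 37C; B/G FRET substrate, 2 hr room temperature, fluorescence.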

Test [9] is described as follows: qHTS assay to identify small molecule antagonists of the progesterone receptor (PR) signaling pathway - cell viability counter screen (AID 1346798). Further: series mostly up to about 92 µM; nearly all actives have a fitted effect of over 50% in size. The method, boiled down: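 Measures cytotoxicity in parallel with the PR antagonist reporter read: HEK293T PR-UAS-bla cells get compound and R5020 for 16 hr, and remaining viable cells are quantified by CellTiter-Glo luminescence.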

The nature of test [10]: qHTS assay to identify small molecule agonists of the progesterone receptor (PR) signaling pathway - cell viability counter screen (AID 1346799; calls by dose curve; further: nearly all actives have a fitted effect of over 45% in size). The method, boiled down:
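Using the same plates as the PR reporter screen, HEK293T PR-UAS-bla cells received compounds for 16 hr at 37C and were then lysed with CellTiter-Glo; luminescence was read 30 min later at room temperature.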

“And” between values parts separate entries of the source, which are not always exact repeats. Identical values can stand only once. Results filed as inconclusive are left out. The source made the active and inactive calls. Unless noted, the call rests on the fitted dose curve; in most records, active means well fitted curve in the direction sought with a large enough effect in the repeat runs; inconclusive means weak or mixed curves; inactive means no such curve, though single readings can be large; an effect the other way counts as inactive or inconclusive.

Thyrotropin-releasing hormone receptor (Homo sapiens), sequence (P34981 whole entry, looked up): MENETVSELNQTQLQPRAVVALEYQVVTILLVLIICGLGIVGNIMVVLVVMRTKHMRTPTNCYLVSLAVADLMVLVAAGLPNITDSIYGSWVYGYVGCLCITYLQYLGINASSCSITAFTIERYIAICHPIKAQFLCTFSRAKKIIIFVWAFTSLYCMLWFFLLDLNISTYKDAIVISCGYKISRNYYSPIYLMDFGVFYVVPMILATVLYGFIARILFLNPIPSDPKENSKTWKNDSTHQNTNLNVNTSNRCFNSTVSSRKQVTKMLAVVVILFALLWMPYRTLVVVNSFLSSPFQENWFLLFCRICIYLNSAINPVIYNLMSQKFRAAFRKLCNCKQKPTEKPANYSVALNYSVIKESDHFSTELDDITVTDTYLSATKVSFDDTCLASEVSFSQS

In the case of `CN(C)CCc1c[nH]c2ccccc12`, the Potency result in test [1], in test [2], in test [3], in test [4], in test [6] and in test [7] was “inactive” throughout. Besides, the outcome in [5] was inactive.

Take `CCOP(=S)(NC(C)C)Oc1ccccc1C(=O)OC(C)C` (stereo not given): the Potency entry in test [1], in test [2], in test [3], in test [4], in [6] and in [7] was “inactive” in each case.

`C[C@]12CC[C@H]3[C@@H](CCC4=CC(=O)CC[C@@H]43)[C@@H]1CC[C@@H]2OC(=O)CCc1ccco1`: the Potency result in test [1], in [8], in test [4], in test [6] and in [7] was “inactive” in each case. Besides, in test [2], the Potency was 0.841 µM (active).

As to `CN`, the Potency result in test [1], in [2], in [9], in test [3], in [4] and in test [6] was “inactive” in each case. The Potency entry in test [7] was “inactive”. The call in test [5] was inactive.

Take `BrCC(Br)(Br)Br`: the Potency result in test [1], in test [2], in test [10], in [3], in test [4] and in test [7] was “inactive” in each case. Further, the outcome in test [5] was inactive. The Potency in test [6] was 15.7 µM (active).

`CCc1cccc(C)c1N(C(=O)CCl)[C@@H](C)COC`: the Potency entry in test [1], in test [2], in test [9], in test [3], in [4] and in test [6] was “inactive” each time. In test [7], the Potency entry is “inactive”. The compound was called inactive in test [5].

Turning to `CC1(C)[C@H](/C=C2\CCSC2=O)[C@@H]1C(=O)OCc1coc(Cc2ccccc2)c1`, the Potency entry in test [1], in test [2], in test [3], in test [4], in [6] and in [7] was “inactive” each time.

As to `ClSC(Cl)(Cl)Cl`, the Potency entry in test [1], in [2], in [9], in test [10], in test [3] and in test [4] was “inactive” throughout. Also, the Potency result in [6] and in test [7] was “inactive” in each case. Further, in [5], the call was inactive.

Consider `COC(=O)N(OC)c1ccccc1COc1ccn(-c2ccc(Cl)cc2)n1`, for which the figures for the Potency in test [1] and in [8] were 864 nM (active) and 4.86 µM (active), respectively. Besides, the Potency result in test [2], in test [3], in [4], in test [6] and in [7] was “inactive” in each case.

Consider `CCNS(=O)(=O)C(F)(F)C(F)(F)C(F)(F)C(F)(F)C(F)(F)C(F)(F)C(F)(F)C(F)(F)F`, for which the Potency result in test [1], in [2], in [3], in test [4], in [6] and in [7] was “inactive” throughout. Moreover, in test [8], the Potency is 65.7 µM (active).

In the case of `c1csc(-c2ccc(-c3cccs3)s2)c1`, the Potency result in test [1], in test [2], in test [9], in [10], in test [4] and in test [6] was “inactive” each time. In test [7], the Potency entry was “inactive”.

`[O-][Cl+3]([O-])([O-])O`: the Potency result in test [1], in [2], in test [8], in test [3], in test [4] and in test [6] was “inactive” in each case. In addition, the Potency entry in test [7] was “inactive”. Besides, the outcome in [5] was inactive.

As to `CC(Cl)CCl` (stereo not given), the Potency result in [1], in [2], in test [9], in test [10], in [3] and in test [4] was “inactive” each time. The result in [5] was inactive.

For `CCC1COC(Cn2cncn2)(c2ccc(Cl)cc2Cl)O1` (stereo not given), the Potency result in test [1], in [2], in [3], in test [4], in test [6] and in [7] was “inactive” in each case. Further, the Potency in test [8] is 27.3 µM (active). In addition, the result in [5] was inactive.

`COC(=O)C(C)N(C(=O)c1ccco1)c1c(C)cccc1C` (stereo not given): the Potency entry in test [1], in test [2], in test [9], in [10] and in test [4] was “inactive” in each case. The compound was called inactive in test [5].

Take `COc1ccc(Cc2nccc3cc(OC)c(OC)cc23)cc1OC`: in test [1], the Potency was 13300 nM (active). The Potency entry in test [2], in test [8], in [4], in test [6] and in test [7] was “inactive” each time. In addition, the call in [5] was inactive.

As to `Cc1ccc2cc3c(ccc4ccccc43)c3c2c1CC3`, the Potency entry in [1], in test [2], in test [9], in test [10], in test [3] and in test [4] was “inactive” throughout. Also, the Potency result in [6] and in test [7] was “inactive” each time.

Take `c1ccc(N=NNc2ccccc2)cc1`: the Potency in [1] was 28.3 µM (active) and 27.3 µM (active); in [8], 56.4 µM (active) and 48.6 µM (active). Moreover, the Potency result in [2], in test [3], in test [4], in test [6] and in [7] was “inactive” throughout.

Source of the values: PubChem BioAssay (Tox21).
